# Data: PubChem BioAssay AID1159580 (chemical genetic matrix, 2015)
# Hit rate of the full screen: of about 5,500 compounds, about 2,000 (36%) were called active. Another 18% or so got no clear call; they are omitted. Some of the results follow. Values without a mark were called inactive. No stated cut-off is given here; in the data, active means normalized growth mostly below about 0.91 (no sharp cut-off); inconclusive means no clear call, values can overlap the other calls; inactive means mostly above about 0.92.
# Assay: chemical genetic growth profiling, strain panel (AID 1159580);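 further: tested at 20 µM; growth read once vehicle control cultures reached saturation at 30 °C; 1 = growth at the plate median or of vehicle wells; lower values mean less growth of the strain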
# Conditions: growth OD
smiles,measurement,setting,value
CCCCCCCCCCCCC[N+](C)(C)Cc1ccccc1,normalized growth,"S. cerevisiae deletion strains, locus YJR075W, strain HOC1, hits give low values",0.0621 (active)
same,normalized growth,"S. cerevisiae deletion strains, locus YKL009W, strain mrt4, hits give low values",0.102 (active)
same,normalized growth,"S. cerevisiae deletion strains, locus YKL068W, hits give low values",0.0707 (active)
same,normalized growth,"S. cerevisiae deletion strains, locus YKL085W, strain MDH1 (second series), hits give low values",0.0622 (active)
same,normalized growth,"S. cerevisiae deletion strains, locus YKL085W, strain MDH1, hits give low values",0.0622 (active)
same,normalized growth,"S. cerevisiae deletion strains, locus YKL160W, strain elf1, hits give low values",0.0609 (active)
same,normalized growth,"S. cerevisiae deletion strains, locus YKL190W, strain CNB1, hits give low values",0.0462 (active)
same,normalized growth,"S. cerevisiae deletion strains, locus YKR001C, strain vps1, hits give low values",0.0665 (active)
same,normalized growth,"S. cerevisiae deletion strains, locus YKR026C, strain gcn3, hits give low values",0.0645 (active)
same,normalized growth,"S. cerevisiae deletion strains, locus YKR091W, strain srl3, hits give low values",0.0591 (active)
same,normalized growth,"S. cerevisiae deletion strains, locus YLL001W, strain dnm1, hits give low values",0.0643 (active)
same,normalized growth,"S. cerevisiae deletion strains, locus YLL026W, hits give low values",0.0581 (active)
same,normalized growth,"S. cerevisiae deletion strains, locus YLL041C, strain sdh2, hits give low values",0.0534 (active)
same,normalized growth,"S. cerevisiae deletion strains, locus YLR027C, strain aat2, hits give low values",0.0632 (active)
same,normalized growth,"S. cerevisiae deletion strains, locus YLR039C, strain RIC1, hits give low values",0.0768 (active)
same,normalized growth,"S. cerevisiae deletion strains, locus YLR058C, strain SHM2, hits give low values",0.0468 (active)
same,normalized growth,"S. cerevisiae deletion strains, locus YLR102C, strain apc9, hits give low values",0.0591 (active)
same,normalized growth,"S. cerevisiae deletion strains, locus YLR113W, strain HOG1, hits give low values",0.115 (active)
same,normalized growth,"S. cerevisiae deletion strains, locus YLR221C, strain rsa3, hits give low values",0.0601 (active)
same,normalized growth,"S. cerevisiae deletion strains, locus YLR258W, strain gsy2, hits give low values",0.0594 (active)
same,normalized growth,"S. cerevisiae deletion strains, locus YLR262C, strain YPT6 (second series), hits give low values",0.0813 (active)
same,normalized growth,"S. cerevisiae deletion strains, locus YLR262C, strain YPT6, hits give low values",0.0988 (active)
same,normalized growth,"S. cerevisiae deletion strains, locus YLR268W, strain sec22, hits give low values",0.0715 (active)
same,normalized growth,"S. cerevisiae deletion strains, locus YLR320W, strain mms22, hits give low values",0.0747 (active)
same,normalized growth,"S. cerevisiae deletion strains, locus YLR330W, strain CHS5, hits give low values",0.0507 (active)
same,normalized growth,"S. cerevisiae deletion strains, locus YLR342W, strain FKS1 (second series), hits give low values",0.0621 (active)
same,normalized growth,"S. cerevisiae deletion strains, locus YLR342W, strain FKS1, hits give low values",0.0644 (active)
same,normalized growth,"S. cerevisiae deletion strains, locus YLR357W, strain rsc2, hits give low values",0.114 (active)
same,normalized growth,"S. cerevisiae deletion strains, locus YLR370C, strain arc18, hits give low values",0.0615 (active)
same,normalized growth,"S. cerevisiae deletion strains, locus YLR371W, strain rom2, hits give low values",0.0625 (active)
same,normalized growth,"S. cerevisiae deletion strains, locus YLR384C, strain iki3, hits give low values",0.0574 (active)
same,normalized growth,"S. cerevisiae deletion strains, locus YLR418C, strain cdc73, hits give low values",0.0973 (active)
same,normalized growth,"S. cerevisiae deletion strains, locus YML016C, strain PPZ1, hits give low values",0.0455 (active)
same,normalized growth,"S. cerevisiae deletion strains, locus YML032C, strain rad52, hits give low values",0.0731 (active)
same,normalized growth,"S. cerevisiae deletion strains, locus YML120C, strain ndi1, hits give low values",0.0563 (active)
same,normalized growth,"S. cerevisiae deletion strains, locus YML124C, strain tub3, hits give low values",0.0618 (active)
same,normalized growth,"S. cerevisiae deletion strains, locus YMR058W, strain fet3, hits give low values",0.064 (active)
same,normalized growth,"S. cerevisiae deletion strains, locus YMR078C, strain ctf18, hits give low values",0.0768 (active)
same,normalized growth,"S. cerevisiae deletion strains, locus YMR125W, strain sto1, hits give low values",0.0739 (active)
same,normalized growth,"S. cerevisiae deletion strains, locus YMR129W, hits give low values",0.0593 (active)
same,normalized growth,"S. cerevisiae deletion strains, locus YMR205C, strain PFK2, hits give low values",0.0873 (active)
same,normalized growth,"S. cerevisiae deletion strains, locus YMR223W, strain ubp8, hits give low values",0.0651 (active)
same,normalized growth,"S. cerevisiae deletion strains, locus YMR231W, strain pep5, hits give low values",0.0683 (active)
same,normalized growth,"S. cerevisiae deletion strains, locus YMR307W, strain GAS1, hits give low values",0.11 (active)
same,normalized growth,"S. cerevisiae deletion strains, locus YNL067W, strain RPL9B, hits give low values",0.0494 (active)
same,normalized growth,"S. cerevisiae deletion strains, locus YNL071W, strain lat1, hits give low values",0.0572 (active)
same,normalized growth,"S. cerevisiae deletion strains, locus YNL128W, strain TEP1, hits give low values",0.0628 (active)
same,normalized growth,"S. cerevisiae deletion strains, locus YNL153C, strain GIM3, hits give low values",0.0486 (active)
same,normalized growth,"S. cerevisiae deletion strains, locus YNL183C, strain NPR1, hits give low values",-0.00105 (active)
same,normalized growth,"S. cerevisiae deletion strains, locus YNL209W, strain ssb2, hits give low values",0.0596 (active)
same,normalized growth,"S. cerevisiae deletion strains, locus YNL233W, strain BNI4, hits give low values",0.0559 (active)
same,normalized growth,"S. cerevisiae deletion strains, locus YNL248C, strain rpa49, hits give low values",0.0866 (active)
same,normalized growth,"S. cerevisiae deletion strains, locus YNL250W, strain rad50, hits give low values",0.107 (active)
same,normalized growth,"S. cerevisiae deletion strains, locus YNL271C, strain bni1, hits give low values",0.0664 (active)
same,normalized growth,"S. cerevisiae deletion strains, locus YNL298W, strain CLA4, hits give low values",0.0607 (active)
same,normalized growth,"S. cerevisiae deletion strains, locus YNL307C, strain MCK1, hits give low values",0.0673 (active)
same,normalized growth,"S. cerevisiae deletion strains, locus YNL322C, strain KRE1 (second series), hits give low values",0.0716 (active)
same,normalized growth,"S. cerevisiae deletion strains, locus YNR049C, strain mso1, hits give low values",0.0569 (active)
same,normalized growth,"S. cerevisiae deletion strains, locus YNR052C, strain pop2, hits give low values",0.0607 (active)
same,normalized growth,"S. cerevisiae deletion strains, locus YOL006C, strain TOP1, hits give low values",0.101 (active)
same,normalized growth,"S. cerevisiae deletion strains, locus YOL012C, strain htz1",0.22
same,normalized growth,"S. cerevisiae deletion strains, locus YOL147C, strain pex11, hits give low values",0.0664 (active)
same,normalized growth,"S. cerevisiae deletion strains, locus YOR001W, strain rrp6, hits give low values",0.0665 (active)
same,normalized growth,"S. cerevisiae deletion strains, locus YOR061W, strain CKA2, hits give low values",0.0452 (active)
same,normalized growth,"S. cerevisiae deletion strains, locus YOR069W, strain VPS5, hits give low values",0.0467 (active)
same,normalized growth,"S. cerevisiae deletion strains, locus YOR070C, strain gyp1, hits give low values",0.0668 (active)
same,normalized growth,"S. cerevisiae deletion strains, locus YOR080W, strain dia2, hits give low values",0.0657 (active)
same,normalized growth,"S. cerevisiae deletion strains, locus YOR083W, strain WHI5, hits give low values",0.0673 (active)
same,normalized growth,"S. cerevisiae deletion strains, locus YOR106W, strain vam3, hits give low values",0.0651 (active)
same,normalized growth,"S. cerevisiae deletion strains, locus YOR136W, strain idh2, hits give low values",0.0728 (active)
same,normalized growth,"S. cerevisiae deletion strains, locus YOR144C, strain elg1, hits give low values",0.0629 (active)
same,normalized growth,"S. cerevisiae deletion strains, locus YOR184W, strain ser1, hits give low values",0.0779 (active)
same,normalized growth,"S. cerevisiae deletion strains, locus YOR231W, strain MKK1, hits give low values",0.103 (active)
same,normalized growth,"S. cerevisiae deletion strains, locus YOR265W, strain rbl2, hits give low values",0.0552 (active)
same,normalized growth,"S. cerevisiae deletion strains, locus YOR270C, strain vph1, hits give low values",0.0971 (active)
same,normalized growth,"S. cerevisiae deletion strains, locus YOR290C, strain snf2, hits give low values",0.0603 (active)
same,normalized growth,"S. cerevisiae deletion strains, locus YOR316C, strain cot1, hits give low values",0.0576 (active)
same,normalized growth,"S. cerevisiae deletion strains, locus YPL051W, strain arl3, hits give low values",0.0609 (active)
same,normalized growth,"S. cerevisiae deletion strains, locus YPL055C, strain LGE1, hits give low values",0.0695 (active)
same,normalized growth,"S. cerevisiae deletion strains, locus YPL078C, strain atp4, hits give low values",0.0642 (active)
same,normalized growth,"S. cerevisiae deletion strains, locus YPL106C, strain sse1, hits give low values",0.0953 (active)
same,normalized growth,"S. cerevisiae deletion strains, locus YPL240C, strain hsp82, hits give low values",0.0558 (active)
same,normalized growth,"S. cerevisiae deletion strains, locus YPL256C, strain CLN2, hits give low values",0.111 (active)
same,normalized growth,"S. cerevisiae deletion strains, locus YPR119W, strain clb2, hits give low values",0.0637 (active)
same,normalized growth,"S. cerevisiae deletion strains, locus YPR141C, strain kar3, hits give low values",0.0734 (active)
same,normalized growth,"S. cerevisiae deletion strains, locus YPR163C, strain tif3, hits give low values",0.0705 (active)
same,normalized growth,"S. cerevisiae deletion strains, locus YPR167C, strain met16, hits give low values",0.063 (active)
same,normalized growth,"S. cerevisiae deletion strains, strain wtn01, hits give low values",0.067 (active)
same,normalized growth,"S. cerevisiae strains, strain wild type, hits give low values",0.0467 (active)
